From PubChem BioAssay (NCATS)
Results filed as inconclusive are left out. Values without a mark were called inactive. The call rests on the fitted dose curve; in most records, active means well fitted inhibition curve with a large enough effect; inconclusive means small, poorly fitted or top-dose-only effect; inactive means no such curve, though single readings can be large or run the other way.

target: Retinaldehyde dehydrogenase 3 (Homo sapiens) (UniProt P47895); assay: qHTS for Inhibitors of the Aldehyde Dehydrogenase Family (ALDH1A3) Primary screen (AID 2061315); conditions: ALDH inhibition qHTS; series mostly up to 56 µM; activity change, negative = inhibition: at the top concentration;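 further: plate controls were DMSO vehicle for no effect and reference inhibitor for full effect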

Row | SMILES | activity change, negative = inhibition
1 | C[C@@H]1O[C@@H](O[C@H]2[C@H](OC(=O)[C@]34CCC(C)(C)C[C@H]3C3=CCC5[C@@]6(C)C[C@H](O)[C@H](O[C@@H]7O[C@H](CO[C@@H]8OC[C@H](O)[C@H](O)[C@H]8O)[C@@H](O)[C@H](O)[C@H]7O)C(C)(C)C6CC[C@@]5(C)[C@]3(C)C[C@H]4O)OC[C@@H](O)[C@@H]2O)[C@H](O)[C@H](O[C@@H]2OC[C@](O)(CO)[C@H]2O)[C@H]1O[C@@H]1OC[C@H](O)[C@H](O[C@@H]2OC[C@@H](O)[C@H](O)[C@H]2O)[C@H]1O (some centres undefined) | 0.994% [at 11.2 µM]
2 | COC12CC3C(C(C)C1=CC(=O)O2)C(O)C(OC(C)=O)C1C(C)(C)C(OC(C)=O)CCC31C (centres undefined) | 0.815% [at 28 µM]
3 | O=C(Nc1ccc(N(Cc2ccsc2)C(=O)Cn2nnc3ccccc32)cc1)C1CC1 | -3.38%
4 | O=S(=O)(c1ccc(Cl)cc1)N1CCN(c2ccnc3cc(Cl)ccc23)CC1 | -4.26%
5 | CC1(C)C2CC=C(COC3OC(COC4OCC(O)(CO)C4O)C(O)C(O)C3O)C1C2 (centres undefined) | 0.0222% [at 28 µM]
6 | CC(C)(O)c1ccc2c(c1)C(O)C[C@H]1[C@](C)(C(=O)O)CCC[C@]21C (some centres undefined) | -14%
7 | Cc1ccccc1C(=O)N1CC/C(=N\OS(=O)(=O)O)c2ccc(Cl)cc21 | 7.52%
8 | C[C@H](N)C(=O)N[C@@H](Cc1ccc(O)cc1)C(=O)N1CCC[C@H]1C(=O)NCC(=O)N[C@@H](CCCCN)C(=O)N[C@@H](Cc1ccccc1)C(N)=O | -9.63% [at 11.2 µM]
9 | C=C1C(=O)O[C@H](CCC)[C@H]1C(=O)O | 2.68%
